# The whole screen tested about 5,500 compounds, of which about 2,000 (36%) were called active. About 18% were inconclusive and are not listed. The list shows a part of the results. Values without a mark were called inactive. Cut-off read from the data, not from the text of the source: active = normalized growth mostly below about 0.91 (no sharp cut-off); inconclusive = no clear call, values can overlap the other calls; inactive = mostly above about 0.92.
# Assay: chemical genetic growth profiling, strain panel (AID 1159580);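 note: tested at 20 µM; growth read once vehicle control cultures reached saturation at 30 °C; 1 = growth at the plate median or of vehicle wells; lower values mean less growth of the strain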
# Settings: S. cerevisiae deletion strains, growth OD
compound,measurement,setting,value
O=C(O)CCC(=O)Nc1ccc(S(=O)(=O)Nc2nccs2)cc1,normalized growth,"locus YAL021C, strain ccr4, stronger effect = lower value",1
same,normalized growth,"locus YAL026C, strain drs2, stronger effect = lower value",1
same,normalized growth,"locus YAL030W, strain snc1, stronger effect = lower value",1.03
same,normalized growth,"locus YBL061C, strain skt5, stronger effect = lower value",0.994
same,normalized growth,"locus YBR009C, strain hhf1, stronger effect = lower value",1.02
same,normalized growth,"locus YBR023C, strain chs3, stronger effect = lower value",0.993
same,normalized growth,"locus YBR171W, strain sec66, stronger effect = lower value",0.997
same,normalized growth,"locus YBR231C, strain swc5, stronger effect = lower value",0.996
same,normalized growth,"locus YBR279W, strain paf1, stronger effect = lower value",0.989
same,normalized growth,"locus YCL011C, strain gbp2, stronger effect = lower value",0.728 (active)
same,normalized growth,"locus YCL016C, strain dcc1, stronger effect = lower value",0.985
same,normalized growth,"locus YCL061C, strain MRC1, stronger effect = lower value",0.996
same,normalized growth,"locus YCL069W, strain vba3, stronger effect = lower value",1
same,normalized growth,"locus YCR088W, strain abp1, stronger effect = lower value",0.994
same,normalized growth,"locus YDL005C, strain med2, stronger effect = lower value",0.987
same,normalized growth,"locus YDL040C, strain nat1, stronger effect = lower value",0.999
same,normalized growth,"locus YDR001C, strain nth1, stronger effect = lower value",1
same,normalized growth,"locus YDR069C, strain doa4, stronger effect = lower value",1
same,normalized growth,"locus YDR137W, strain rgp1, stronger effect = lower value",0.989
same,normalized growth,"locus YDR159W, strain sac3, stronger effect = lower value",0.922
same,normalized growth,"locus YDR195W, strain ref2",0.967
same,normalized growth,"locus YDR297W, strain sur2, stronger effect = lower value",1.01
same,normalized growth,"locus YDR334W, strain swr1, stronger effect = lower value",0.989
same,normalized growth,"locus YDR335W, strain msn5, stronger effect = lower value",0.992
same,normalized growth,"locus YDR392W, strain spt3, stronger effect = lower value",0.912
same,normalized growth,"locus YEL003W, strain gim4, stronger effect = lower value",1.02
same,normalized growth,"locus YEL037C, strain rad23, stronger effect = lower value",1.01
same,normalized growth,"locus YEL061C, strain CIN8 (second series), stronger effect = lower value",1.02
same,normalized growth,"locus YER015W, strain faa2, stronger effect = lower value",1
same,normalized growth,"locus YER016W, strain bim1, stronger effect = lower value",0.981
same,normalized growth,"locus YER111C, strain swi4, stronger effect = lower value",1.01
same,normalized growth,"locus YER155C, strain BEM2 (second series), stronger effect = lower value",0.981
same,normalized growth,"locus YFR010W, strain ubp6, stronger effect = lower value",1
same,normalized growth,"locus YGL167C, strain pmr1, stronger effect = lower value",0.995
same,normalized growth,"locus YGL173C, strain kem1, stronger effect = lower value",0.987
same,normalized growth,"locus YGL227W, strain vid30, stronger effect = lower value",0.994
same,normalized growth,"locus YGL240W, strain doc1, stronger effect = lower value",1
same,normalized growth,"locus YGL253W, strain hxk2, stronger effect = lower value",1
same,normalized growth,"locus YHR013C, strain ard1, stronger effect = lower value",0.983
same,normalized growth,"locus YHR027C, strain rpn1, stronger effect = lower value",0.991
same,normalized growth,"locus YHR030C, strain SLT2, stronger effect = lower value",1.04
same,normalized growth,"locus YHR079C, strain IRE1, stronger effect = lower value",1.06
same,normalized growth,"locus YHR142W, strain chs7, stronger effect = lower value",1
same,normalized growth,"locus YJL092W, strain hpr5, stronger effect = lower value",1
same,normalized growth,"locus YJL095W, strain BCK1 (second series), stronger effect = lower value",0.996
same,normalized growth,"locus YJL095W, strain BCK1, stronger effect = lower value",1.01
same,normalized growth,"locus YJL115W, strain asf1, stronger effect = lower value",0.997
same,normalized growth,"locus YJL129C, strain trk1, stronger effect = lower value",0.994
same,normalized growth,"locus YJL154C, strain vps35, stronger effect = lower value",0.99
same,normalized growth,"locus YJL164C, strain tpk1, stronger effect = lower value",0.998
same,normalized growth,"locus YJL166W, strain qcr8, stronger effect = lower value",1
same,normalized growth,"locus YJL187C, strain SWE1, stronger effect = lower value",1.01
same,normalized growth,"locus YJR066W, strain TOR1, stronger effect = lower value",0.998
same,normalized growth,"locus YKL160W, strain elf1, stronger effect = lower value",1.01
same,normalized growth,"locus YKR026C, strain gcn3, stronger effect = lower value",1
same,normalized growth,"locus YKR091W, strain srl3, stronger effect = lower value",0.998
same,normalized growth,"locus YLL001W, strain dnm1, stronger effect = lower value",1.01
same,normalized growth,"locus YLL026W, stronger effect = lower value",0.987
same,normalized growth,"locus YLL041C, strain sdh2, stronger effect = lower value",1.01
same,normalized growth,"locus YLR027C, strain aat2, stronger effect = lower value",1.01
same,normalized growth,"locus YLR113W, strain HOG1, stronger effect = lower value",1.02
same,normalized growth,"locus YLR221C, strain rsa3, stronger effect = lower value",1
same,normalized growth,"locus YLR258W, strain gsy2, stronger effect = lower value",0.993
same,normalized growth,"locus YLR262C, strain YPT6 (second series), stronger effect = lower value",1.01
same,normalized growth,"locus YLR320W, strain mms22, stronger effect = lower value",0.976
same,normalized growth,"locus YLR342W, strain FKS1, stronger effect = lower value",1
same,normalized growth,"locus YLR357W, strain rsc2, stronger effect = lower value",0.991
same,normalized growth,"locus YLR370C, strain arc18, stronger effect = lower value",1
same,normalized growth,"locus YLR384C, strain iki3, stronger effect = lower value",1
same,normalized growth,"locus YML120C, strain ndi1, stronger effect = lower value",1.02
same,normalized growth,"locus YMR058W, strain fet3, stronger effect = lower value",1
same,normalized growth,"locus YMR125W, strain sto1, stronger effect = lower value",0.977
same,normalized growth,"locus YMR129W, stronger effect = lower value",0.977
same,normalized growth,"locus YMR205C, strain PFK2, stronger effect = lower value",0.985
same,normalized growth,"locus YMR231W, strain pep5, stronger effect = lower value",1
same,normalized growth,"locus YNL071W, strain lat1, stronger effect = lower value",1.01
same,normalized growth,"locus YNL183C, strain NPR1, stronger effect = lower value",0.968
same,normalized growth,"locus YNL209W, strain ssb2, stronger effect = lower value",1
same,normalized growth,"locus YNL248C, strain rpa49, stronger effect = lower value",1.02
same,normalized growth,"locus YNL322C, strain KRE1 (second series), stronger effect = lower value",0.966
same,normalized growth,"locus YNR049C, strain mso1, stronger effect = lower value",0.999
same,normalized growth,"locus YOR001W, strain rrp6, stronger effect = lower value",0.998
same,normalized growth,"locus YOR070C, strain gyp1, stronger effect = lower value",0.998
same,normalized growth,"locus YOR080W, strain dia2, stronger effect = lower value",0.987
same,normalized growth,"locus YOR083W, strain WHI5, stronger effect = lower value",0.938
same,normalized growth,"locus YOR106W, strain vam3, stronger effect = lower value",0.979
same,normalized growth,"locus YOR231W, strain MKK1, stronger effect = lower value",1.07
same,normalized growth,"locus YOR265W, strain rbl2, stronger effect = lower value",1.01
same,normalized growth,"locus YOR270C, strain vph1, stronger effect = lower value",1.03
same,normalized growth,"locus YOR290C, strain snf2, stronger effect = lower value",0.984
same,normalized growth,"locus YPL051W, strain arl3, stronger effect = lower value",0.995
same,normalized growth,"locus YPL078C, strain atp4, stronger effect = lower value",0.984
same,normalized growth,"locus YPL106C, strain sse1, stronger effect = lower value",0.944
same,normalized growth,"locus YPL240C, strain hsp82, stronger effect = lower value",0.995
same,normalized growth,"locus YPL256C, strain CLN2, stronger effect = lower value",1.01
